Rows were chosen to be rich in hits. Some 2.4% of all compounds tested hit in one or more screens of this group.
D2 PAM-1: Beta-Arrestin HTS for Positive Allosteric Modulators of the Human D2 Dopamine Receptor: Potentiators; D(2) dopamine receptor (Homo sapiens), P14416; DiscoveRx D2 beta-arrestin cells, luminescence, 90 min; 100% = 57 uM dopamine signal; potentiation, % (no concentration beside the values); 360,000 compounds, 0.23% hits; in the data active = potentiation above about 50%; inconclusive = mostly about 30% to 49%
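D2 cells co-treated with compound plus 50 nM dopamine (EC20) for 90 min at 37 deg C to detect potentiation. Beta-arrestin recruitment was read as enzyme-fragment luminescence after 1 h at ambient temperature. Full response was set by 57 uM dopamine.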
D2 ag-1: HTS Assay for Allosteric Agonists of the Human D2 Dopamine Receptor: Primary Screen for Agonists | activation, % at 2 µM | AID 485358, 2010 | 340,000 compounds, 0.53% hits | D(2) dopamine receptor (Homo sapiens), P14416 | HEK293 T-REx D2 cells, calcium flux agonist mode;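 active = activation over 3 SD above normal in the single-dose calcium agonist read, cut at about 30% in these data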
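Calcium-flux readout, 1 cycle/sec over 180 s following compound pin transfer, in inducible HEK293 Trex D2 cells (force-coupled); dopamine controls included. Positive calcium responses during this window marked compounds as potential agonists.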
D2 ag-2: Beta-Arrestin HTS for Positive Allosteric Modulators of the Human D2 Dopamine Receptor: Agonists | D(2) dopamine receptor (Homo sapiens), P14416 | 360,000 compounds, 0.084% hits | AID 624465, 2012 | DiscoveRx PathHunter D2 beta-arrestin, luminescence, 90 min; 100% = 57 uM dopamine signal | activation, % (concentration not given with the values); in the data active = activation above about 40%; inconclusive = between about 15% and that limit
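Agonist mode: compounds alone added to overnight-plated D2 PathHunter cells for 90 min at 37 C, with 57 uM final dopamine (EC100) defining full response. Beta-arrestin recruitment detected by chemiluminescent reagent, read after 1 h at ambient temperature.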
D2 PAM-2: HTS Assay for Positive Allosteric Modulators of the Human D2 Dopamine Receptor: Primary Screen for Potentiators. 340,000 compounds, 0.34% hits. potentiation, % at 10 µM. HEK293 T-REx D2, calcium flux, EC20 dopamine potentiation. D(2) dopamine receptor (Homo sapiens), P14416;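 active = potentiation over 3 SD above the plate norm, cut at about 30% in these data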
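Tetracycline-induced Hek293 Trex D2 cells, force-coupled to calcium, loaded with no-wash calcium dye. Compound added with 180 s kinetic read for agonism, then EC20 dopamine and a further 180 s read for potentiation.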
D2 antag: HTS Assay for Allosteric Antagonists of the Human D2 Dopamine Receptor: Primary Screen for Antagonists; D(2) dopamine receptor (Homo sapiens), P14416; AID 485344, 2010; 340,000 compounds, 2% hits; inhibition, % at 10 µM; HEK293 TREx D2 cells, calcium flux, dopamine EC80; in the data active = inhibition above about 30%; inactive = below that, where a call was filed
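Cells plated overnight at 30 C with tetracycline; no-wash calcium dye, 30–90 min RT; 10 s baseline; compound pinned; 180 s read; EC80 dopamine added; another 180 s read.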
D3 arrestin ag: qHTS of D3 Dopamine Receptor Agonist: D3 Dopamine Receptor B-arrestin Agonist Confirmatory Assay; shares compounds with D2 ag-1; DiscoveRx D3 beta-arrestin cells, luminescence, 90 min; Potency, µM (highest dose often 76.9 µM), usual class: activators; 2,300 compounds, 4% hits; also: nearly all actives have a fitted effect of over 70% in size
Target sequence (P35462 whole entry, looked up): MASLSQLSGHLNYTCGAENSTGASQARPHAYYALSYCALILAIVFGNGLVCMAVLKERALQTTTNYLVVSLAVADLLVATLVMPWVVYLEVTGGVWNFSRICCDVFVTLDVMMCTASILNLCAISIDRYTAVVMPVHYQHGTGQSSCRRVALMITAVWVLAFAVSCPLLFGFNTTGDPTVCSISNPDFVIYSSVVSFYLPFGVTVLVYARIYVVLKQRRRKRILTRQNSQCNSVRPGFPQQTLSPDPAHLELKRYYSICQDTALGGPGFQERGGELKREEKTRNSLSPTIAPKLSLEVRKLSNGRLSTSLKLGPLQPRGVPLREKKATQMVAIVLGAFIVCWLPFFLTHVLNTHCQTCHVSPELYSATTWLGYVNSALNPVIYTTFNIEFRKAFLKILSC
D2 ag-3: qHTS of D3 Dopamine Receptor Agonist: D2 Dopamine Receptor B-arrestin Agonist Counterscreen | shares compounds with D2 ag-1 | DiscoveRx PathHunter D2 beta-arrestin, luminescence, 90 min; response scale: percent relative to full dopamine signal | Potency, µM (series often up to 76.9 µM), usual class: activators | 2,300 compounds, 5.9% hits | AID 720507, 2013; also: nearly all actives have a fitted effect of over 70% in size
Large screens that a line does not name were inactive (follow-up assays come after a bar, where shown); ! = a repeat was not active. Unless noted, calls follow the shape of the dose curve; as a rule, active = well fitted activation curve with a large enough effect; inconclusive = small, poorly fitted or top-dose-only effect; inactive = flat fitted curve, though single readings scatter.

Cc1ccc(SCCNC(=S)Nc2ccc(C)cc2C)cc1	none | D3 arrestin ag inactive | D2 ag-3 inactive
Clc1nnc(NN=C2CCCC2)c2ccccc12	D2 ag-1 61 | D3 arrestin ag inactive | D2 ag-3 inactive
COc1cc(C(O)P(=O)(OCC(C)C)OCC(C)C)cc(OC)c1OC (configuration not stated)	none
CC[n+]1c(-c2ccc(C)cc2)csc1Nc1c(C)n(C)n(-c2ccccc2)c1=O	D2 ag-1 66, D2 antag 52 | D3 arrestin ag inactive | D2 ag-3 inactive
COc1ccc(Cn2nnnc2CN2CCc3ccccc3C2)cc1	D2 ag-1 56.7, D2 ag-2 inconclusive, D2 antag 34.4 | D3 arrestin ag inactive | D2 ag-3 inconclusive
Oc1ccccc1C=NCC(O)c1ccccc1 (configuration not stated)	none | D3 arrestin ag inactive | D2 ag-3 inactive
CCOc1ccc(Nc2c(S(=O)(=O)c3ccc(Cl)cc3)cnc3ccc(OCC)cc23)cc1	none (no result: D2 PAM-1, D2 ag-2, D2 antag)
COc1cc(Nc2cc(C)nc3ncnn23)cc(OC)c1	none
COc1ccccc1N1CCN(CC(O)COc2ccc3c(C)cc(=O)oc3c2)CC1 (configuration not stated)	D2 ag-2 inconclusive, D2 antag 72.1 | D3 arrestin ag inactive | D2 ag-3 inactive
Cn1c(-c2ccccc2)cnc1SCC(=O)N1CCCc2ccccc21	none
O=C(O)C1CC=CCC1C(=O)Nc1ccc(N2CCN(Cc3ccccc3)CC2)cc1 (configuration not stated)	D2 ag-1 64 | D3 arrestin ag inactive | D2 ag-3 inactive
Cc1ccc(C)c(N2CCN(C(=O)CCn3c(=O)[nH]c4ccccc4c3=O)CC2)c1	none (no result: D2 PAM-1, D2 ag-2, D2 antag)
Cc1nn(-c2ccccc2)c2sc(C(=O)Nc3cccc(O)c3)cc12	none (no result: D2 PAM-1, D2 ag-2, D2 antag)
COCCn1c(SCC(=O)NCc2ccc3c(c2)OCO3)nnc1-c1c[nH]c2ccccc12	D2 ag-1 63.9 | D3 arrestin ag inactive | D2 ag-3 inactive
Cc1ccc(C(=O)NC2CC3CCC(C2)N3Cc2ccco2)cc1 (configuration not stated)	none
O=C(CCN1CCN(c2ccccc2)CC1)N/N=C/c1ccc([N+](=O)[O-])o1	D2 ag-1 86, D2 ag-2 inconclusive, D2 antag 70 | D3 arrestin ag inactive | D2 ag-3 11µM
CCOc1ccccc1NC(=O)CC1C(=O)NCCN1C(=O)c1ccc(F)cc1 (configuration not stated)	none (no result: D2 PAM-1, D2 ag-2, D2 antag)
CCCCOc1ccc(C(=O)N2CCN(CCc3ccncc3)CC2)cc1	none (no result: D2 PAM-1, D2 ag-2, D2 antag)
O=[N+]([O-])c1ccc(C(O)CN2CCN(c3ccccc3)CC2)cc1 (configuration not stated)	D2 ag-1 60, D2 ag-2 inconclusive, D2 antag 46 | D3 arrestin ag inconclusive | D2 ag-3 inconclusive
CCOc1ccc(CCNC(=O)CCc2c(C)nc3cc(-c4ccccc4OC)nn3c2C)cc1	none (no result: D2 PAM-1, D2 ag-2, D2 antag)
Cc1cc(NC(=O)CSc2nnc(-c3ccccc3)o2)no1	none (no result: D2 ag-1, D2 PAM-2, D2 antag)
O=C(O)c1ccc2c(c1)OCCOCCOCCOCCOCCO2	none
Cc1ccc2c(CC(=O)N(Cc3cccc(Cl)c3)C3CCS(=O)(=O)C3)coc2c1 (configuration not stated)	none (no result: D2 PAM-1, D2 ag-2, D2 antag)
Oc1ccc(CNCC2COc3ccccc3O2)cc1 (configuration not stated)	D2 ag-1 68, D2 antag 185 | D3 arrestin ag inactive | D2 ag-3 inactive
CC(C)CC1=NN2C(=N)/C(=C\c3coc4ccccc4c3=O)C(=O)N=C2S1	none
CCc1ccccc1N(C)C(=O)Cn1cnc2sc(C)c(S(=O)(=O)N3CCN(c4ncccn4)CC3)c2c1=O	none (no result: D2 PAM-1, D2 ag-1, D2 ag-2, D2 antag)
Cc1cc(C)cc(-n2c(SCC(=O)Nc3ccccc3F)nc3c(oc4ccccc43)c2=O)c1	none (no result: D2 PAM-1, D2 ag-1, D2 ag-2, D2 antag)
Cc1ccc(CNC(=O)c2oc3ccc(S(=O)(=O)N4CCC5(CC4)OCCO5)cc3c2C)cc1	none (no result: D2 ag-1, D2 antag)
COc1ccc(C(=O)N2CCC(N3CCN(c4ccccc4)CC3)CC2)cc1OC	D2 ag-1 40.8 | D3 arrestin ag inactive | D2 ag-3 inactive
O=S(=O)(CCc1nc2ccccc2s1)c1ccc(Cl)cc1	none
Cc1cccc(C(=O)NNC(=O)c2ccc(NS(=O)(=O)c3cccs3)cc2)c1C	none | D3 arrestin ag inactive | D2 ag-3 inactive
Cc1ccc(CNC(=O)c2nn(C)c(C)c2[N+](=O)[O-])cc1	none
Cc1c(O)c(=O)ccn1C	D2 ag-1 56.9!, D2 antag 31.4! | D3 arrestin ag inactive | D2 ag-3 inactive
Cc1ccc(S(=O)(=O)c2nnn3c2nc(NCc2ccc4c(c2)OCO4)c2sccc23)cc1C	none (no result: D2 PAM-1, D2 ag-2, D2 antag)
COc1cc(C(=O)NCc2ccc3c(c2)CCN3C(=O)c2ccncc2)cc(OC)c1OC	none (no result: D2 PAM-1, D2 ag-2, D2 antag)
COc1ccc(-c2noc(Cn3c(=O)c4ccccc4n(CC(=O)Nc4cccc(C(F)(F)F)c4)c3=O)n2)cc1	none (no result: D2 PAM-1, D2 ag-2, D2 antag)
COc1ccc(Br)cc1CN1CCN(C(=O)c2ccco2)CC1	none (no result: D2 ag-1, D2 PAM-2, D2 antag) | D3 arrestin ag inactive | D2 ag-3 inactive
Cc1nn(C)c(C)c1S(=O)(=O)N(CC(=O)N1CCN(c2ccccc2)CC1)c1ccc(C(C)C)cc1	none (no result: D2 PAM-1, D2 ag-2, D2 antag)
Cc1ccccc1CN1CCN(C(C)C(=O)NNC(=O)c2ccc(F)cc2)CC1 (configuration not stated)	D2 ag-1 58 | D3 arrestin ag inactive | D2 ag-3 inactive
CC(C)c1cnc2c(c1SCC(=O)Nc1cccc([N+](=O)[O-])c1)c(=O)n(C)c(=O)n2C	none (no result: D2 PAM-1, D2 ag-2, D2 antag)
O=C(NCc1ccc(Cl)cc1)c1cnc(N2CCOCC2)c2ccccc12	none (no result: D2 PAM-1, D2 ag-1, D2 ag-2, D2 antag)
CC1CCN(CCCCOc2ccc(Br)cc2)CC1	none
CCN1CCN(CCCN(Cc2ccco2)C(=S)Nc2ccc(C)c(Cl)c2)CC1	none
